Results taken from PubChem BioAssay (NCI).
This is part of a sample that, as a whole, favours compounds with a hit. Of some 83,000 tested, about 20% had one in any assay.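 Treatment: one concentration, 48 hours, 96-well format. Scoring: percent growth, with anything below 10 considered active.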 Unmarked numbers belong to inactive results. Calls of active or inactive are those of the source.

Test system: PC-3 prostate
Experiment: NCI-60 one-dose screen, 48 h (100 = growth as untreated, 0 = no growth, -100 = all killed)
Settings: 10 µM unless noted
Protocol: Growth inhibition of the PC-3 human tumor cell line is measured as a screen for anti-cancer activity. Cells are grown in 96 well plates and exposed to the test compound for 48 hours. Compounds are tested at a single concentration, which is 10^-5 M for most compounds. The reported endpoint is percent growth (GI% or GIPRCNT), where numbers from 0 - 100% represent growth inhibition, and numbers from -100% - 0 represent cell death. For example, a value of 40 represents 60% growth inhibition. A value of 0 means no net growth occurred over the course of the experiment. A value of -40 indicates 40% of cells at the beginning of the experiment died by the end of the experiment. A value of -100 means all cells are dead at the end of the experiment.
NCI-60 Human Tumor Cell Lines Screen was performed using the standard one-dose NCI protocol, which is described in more detail at https://dtp.cancer.gov/discovery_development/nci-60/default.htm.
Compounds with GIPRCNT values below 10 were considered active. Activity score was based on GIPRCNT using the following formula: […]
Score is 0 for GIPRCNT values of 100 or above, 50 for GIPRCNT values of 0, and 100 for GIPRCNT values of -100.

| Compound | growth |
| --- | --- |
| Cc1cc(N2CCCC2)nc(N(CCCNc2ccnc3cc(Cl)ccc23)Cc2ccc3c(c2)OCO3)n1 | 20.7% |
| O=C(N/N=C/c1ccc(Cl)cc1)c1cc(-c2cc3ccccc3o2)nn1-c1ccccc1 | 89.6% |
| Cc1cc(Oc2ccccc2)ccc1Nc1ncnc2ccc(-c3cnc(Cl)c(NS(C)(=O)=O)c3)cc12 | 25.3% |
| COc1ccc(C2OC(c3cc(-c4cc5ccccc5o4)nn3-c3ccccc3)=NN2C(C)=O)cc1 (stereo not given) | 88.9% |
| CCN(CC)CCN1C(=O)c2cccc3c(-c4ccc5c(c4)ncn5C4CCCCC4)ccc(c23)C1=O | 5.21% (active) |
| Clc1ccc(Nc2nccc(Nc3ccc4[nH]ncc4c3)n2)cc1 | 24.9% |
| CN1CCN(CCOc2cc(OC3CCOCC3)c3c(Nc4c(Cl)ccc5c4OCO5)ncnc3c2)CC1 | 71% |
| Cc1cn(-c2cc(NC(=O)c3ccc(C)c(Nc4nccc(-c5cnccn5)n4)c3)cc(C(F)(F)F)c2)cn1 | 60.3% |
| c1cn2cc(-c3ccc4cn[nH]c4c3)nc(Nc3ccc(N4CCOCC4)cc3)c2n1 | 43.3% |
| Cc1ccc(Nc2nccc(N(C)c3ccc4c(C)n(C)nc4c3)n2)cc1S(N)(=O)=O | 45.2% |
| Cc1cc(Nc2cc(N3CCN(C)CC3)nc(Sc3ccc(NC(=O)C4CC4)cc3)n2)n[nH]1 | 35.2% |
| CC(C)[C@@H](C)/C=C/[C@@H](C)[C@H]1CCC2=C3C=CC4=CC(=O)CC[C@]4(C)[C@H]3CC[C@@]21C | 62.8% |
| C=CC(=O)N1CCC(Oc2cc3c(Nc4ccc(Cl)c(Cl)c4F)ncnc3cc2OC)CC1 | 14.2% |
| N#Cc1c(C(F)(F)F)cc(Nc2ccc3nc(NCCN4CCCC4)oc3c2)n2c1nc1ccccc12 | 52.1% |
| C#Cc1cccc(Nc2ncnc3cc(OC)c(OCCCCCCC(=O)NO)cc23)c1 | 10.4% |
| NC(=O)c1n[nH]n2c1nc(=O)c1c3c(sc12)CCCC3 | 85.3% |
| Cn1ccnc1C(=O)/C=C/c1ccc(CC(=O)Nc2ccc(S(F)(F)(F)(F)F)cc2)cc1 | -32.7% (active) |
| CCN1CCN(c2cc(C)nc(N(CCCNc3ccnc4cc(Cl)ccc34)Cc3cccs3)n2)CC1 | 32.8% |
| COC(=O)CC[C@@H](C)[C@H]1CC[C@H]2C3CC[C@@H]4C[C@@H]5CC[C@]4(C)[C@@]3(O5)[C@H](Br)[C@@H](Br)[C@]12C (stereo not given in full) | 77.9% |
| O=C(O)c1ccc2c(c1)nc(Nc1cccc(Cl)c1)c1ccncc12 | 10.1% |

| Compound | growth |
| --- | --- |
| CCOC(=O)Sc1ncnc2nc[nH]c12 | 88% |
| COC1CCC(N2C(=O)CNc3ncc(-c4ccc(C(C)(C)O)nc4)nc32)CC1 (stereo not given) | 8.06% (active) |
| CCN(CC)C(=O)C[N+](C)(C)CCOC(c1ccccc1)c1ccccc1 | 100% |
| Nc1nc(Nc2ccccc2)c(C=Nc2ccccc2)c(=O)[nH]1 | 87.5% |
| CCCC(=O)OCC1OC(n2cnc3c(=S)nc[nH]c32)C(OC(=O)CCC)C1OC(=O)CCC (stereo not given) | 59.7% |
| Cc1cc(C(O)CN(C)C)cc2c1ccc1cc(C(C)C)ccc12 (stereo not given) | 48.6% |
| CCCC(=O)OCC1OC(n2cnc3c(=S)nc(N)[nH]c32)C(OC(=O)CCC)C1OC(=O)CCC (stereo not given) | 76.1% |
| C[C@@H]1COC(Nc2ccc3ncnc(Nc4ccc(OCc5nccs5)c(Cl)c4)c3c2)=N1 | 8.43% (active) |
| C[C@@H](Nc1cc(F)cc(F)c1)c1cc(C(=O)N(C)C)cc2c(=O)cc(N3CCOCC3)oc12 | 29% |
| C[N+](C)(CCOC(c1ccccc1)c1ccccc1)CC(=O)OCc1ccccc1 | 98.3% |
| Fc1ccc(NCc2cn(-c3ccccc3)nc2-c2ccc(OCc3ccccc3)cc2)cc1Cl | 79.9% |
| CCN(CC)CCOc1ccc(/C(=C(\C)c2ccc(Cl)cc2)c2ccc(Cl)cc2)cc1 | 70.7% |
| NC1(c2ccc(-c3nc4ccn5c(=O)[nH]nc5c4cc3-c3ccccc3)cc2)CCC1 | 21.3% |
| Cc1ccc2oc(=O)cc(-c3cc(-c4cc5ccccc5oc4=O)nc(N)c3C#N)c2c1 | 69% |
| ClCc1ccc(-c2ccc(Cn3cnc4c(Cl)nc(Cl)nc43)cc2)cc1 | -95.6% (active) |
| COc1ccc2c(CCCCC(c3ccccc3)c3ccccc3)c3[n+](cc2c1OC)CCc1cc2c(cc1-3)OCO2 | -75% (active) |
| NS(=O)(=O)c1ccc(CCN2C(=O)/C(=C\c3ccc(Cl)cc3)C=C2c2ccc3ccccc3c2)cc1 | 75.8% |
| Cc1cc([C@@H](C)Nc2ccccc2C(=O)O)c2nc(N3CCOCC3)cc(=O)n2c1 | 30.5% |
| CN1CCN(Cc2ccc(NC(=O)c3[nH]ncc3Nc3ncnc4sc5c(c34)CCCC5)cc2)CC1 | -77.8% (active) |
| COC(=O)[C@H](C)NC(=O)[C@@H](OC)[C@@H]1Cc2cc3cc(OC4CC(OC5CC(O)C(O)C(C)O5)C(O)C(C)O4)c(C)c(O)c3c(O)c2C(=O)[C@H]1OC1CC(OC2CC(OC3CC(C)(O)C(O)C(C)O3)C(O)C(C)O2)C(O)C(C)O1 (stereo not given in full) | 8.21% (active) |
